From PubChem BioAssay

These molecules were tested against Albumin (Bos taurus) (UniProt P02769) (assay: compounds binding labelled BSA control protein – biochemical, small-molecule microarray, Alexa647 label, 635/667 nm fluorescence, artefact control for SMM control protein annotation, profiling panel (AID 1118;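 further: score merges 667 nm emission intensity and signal-to-noise per printed compound spot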)). Conditions: BSA-A647 binding, fluorescence 635 nm, higher = more signal.
Albumin (Bos taurus), sequence (P02769 whole entry, looked up): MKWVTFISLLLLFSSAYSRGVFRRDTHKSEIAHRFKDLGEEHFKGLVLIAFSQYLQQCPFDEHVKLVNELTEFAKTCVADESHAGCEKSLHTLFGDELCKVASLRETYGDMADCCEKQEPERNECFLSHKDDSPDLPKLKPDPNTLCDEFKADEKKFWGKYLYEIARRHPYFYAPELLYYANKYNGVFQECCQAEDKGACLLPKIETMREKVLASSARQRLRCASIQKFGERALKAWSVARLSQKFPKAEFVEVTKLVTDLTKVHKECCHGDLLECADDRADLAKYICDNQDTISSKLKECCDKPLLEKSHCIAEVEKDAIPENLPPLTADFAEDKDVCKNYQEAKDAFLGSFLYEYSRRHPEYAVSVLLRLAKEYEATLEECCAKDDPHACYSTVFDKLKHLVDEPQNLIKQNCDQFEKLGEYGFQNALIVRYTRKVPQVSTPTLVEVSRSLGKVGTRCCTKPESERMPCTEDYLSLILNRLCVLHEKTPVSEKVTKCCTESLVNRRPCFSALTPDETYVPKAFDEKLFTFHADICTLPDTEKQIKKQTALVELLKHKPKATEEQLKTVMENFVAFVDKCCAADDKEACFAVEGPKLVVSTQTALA

| SMILES | composite z-score |
| --- | --- |
| Cc1ccc(S[C@]2(C(=O)NCCCN(C)C)CC(=O)N(C3CCCCC3)[C@@H]2c2ccc(CO)cc2I)cc1 | -1.58 |
| O=C1C2C=CC(C(O)C#Cc3ccccc3)N(Nc3ccccc3)C2C(=O)N1c1ccccc1 (stereo unspecified) | 0.812 |
| O=C1NC(=O)C2C1C=CC(C(O)C=Cc1ccc([N+](=O)[O-])cc1)N2Nc1ccccn1 (stereo unspecified) | -0.0573 |
| Cc1ccc(S(=O)(=O)N[C@H]2COC(=O)CC=C[C@H](C)COC(=O)N[C@@H](C)C(=O)CC=C[C@@H]2C)cc1 | -0.0363 |
| Cc1ccc(N2C(=O)c3ccccc3[C@](C)(C(=O)NCC(C)C)[C@@H]2c2ccc(CO)cc2)nc1 | -1.09 |
| O=C1C2C=CC(C(O)c3ccccc3)N(n3cnnc3)C2C(=O)N1Cc1ccccc1 (stereo unspecified) | 0.878 |
| COc1cc([C@@H]2N[C@H](C(=O)O)Cc3c2[nH]c2ccccc32)cc(OC)c1OC | 0.1 |
| C=CCNC(=O)[C@H]1[C@@H]2C(=O)O[C@@H](c3ccccc3)[C@@H](c3ccccc3)N2[C@@H](c2ccc(O)cc2)[C@]12C(=O)Nc1ccc(C#CCNC(N)=O)cc12 | -0.273 |
| CCC#CCN(Cc1ccccc1Br)[C@H](/C=C/c1ccccc1)[C@@H](O)Cc1ccccc1 | -0.904 |
| CCCC=C(CCC)[C@@H](NC(=O)c1ccccc1)c1ccccc1 | -0.399 |
| CO[C@H]1O[C@H](CO)[C@@H](OC(=O)CCc2ccccc2)[C@@H]2OC(=O)[C@H](Cc3cccc(Br)c3)C/C=C/C[C@@H](Cc3cccc(Br)c3)C(=O)O[C@@H]12 | 0.803 |
| C=CCC(OC(C)=O)[C@@H]1[C@@H](N(Cc2cccc3ccccc23)C(=O)c2ccc(C)cc2)c2cc(OCCCO)ccc2N1C(=O)c1ccc(-c2ccccc2)cc1 (stereo partly specified) | -0.0575 |
| Cc1ccc(N2C(=O)c3ccccc3[C@](C)(C(=O)O)[C@@H]2c2ccc(CO)cc2)nc1 | -1.29 |
| C[C@@H]1CC[C@H]2C(=O)N3[C@@H](CC[C@@H](C)[C@@H]3c3cccc(N4CCOCC4)c3)C(=O)N2[C@H]1c1cccc(N2CCOCC2)c1 | 0.0915 |
| Cc1ccc(S[C@]2(C(=O)NCCN3CCOCC3)CC(=O)N(C3Cc4ccccc4C3)[C@@H]2c2ccc(CO)cc2I)cc1 | 0.545 |
| N#Cc1ccc(NN2C(C(O)c3ccc(I)cc3)C=CC3C(=O)N(c4ccccc4)C(=O)C32)cc1 (stereo unspecified) | 0.946 |
| CCOC(=O)[C@H]1C/C=C/C[C@H](C(=O)OCC)C(=O)O[C@H]2[C@@H](OC)O[C@H](CO)[C@@H](OC(=O)Nc3ccc(Br)cc3)[C@@H]2OC1=O | 0.827 |
| C[C@@H]1C=CCC(=O)OC[C@H]2O[C@@H](C=C[C@@H]2O)[C@H](C)C=CCC(=O)OC[C@H]2O[C@H]1C=C[C@@H]2O | -0.581 |

| SMILES | composite z-score |
| --- | --- |
| CO[C@@H]1COC(=O)[C@H](C)NC(=O)CC=C[C@@H](C)[C@H](NS(=O)(=O)c2ccc(C)cc2)COC(=O)CC=C[C@@H]1C | -0.471 |
| C=C(CCCC)/C(=C/C[C@@H](OC(=O)c1ccncc1)c1cccc(OCCO)c1)c1cc(C(=O)OC)ccc1OC | 0.6 |
| [N-]=[N+]=NCc1ccccc1C[C@]1(C(N)=O)N=C(c2ccc(OCCCO)cc2)O[C@H]1c1ccccc1CN=[N+]=[N-] | 1.05 |
| CCCCO[C@H]1C[C@H]2C(Br)=C[C@@]1(CO)C(=O)[C@]21CO1 | -1.23 |
| CC(C)N1CC=CC23O[C@@H]4/C=C\CCCOC(=O)C4[C@H]2C(=O)N(CCCCCO)[C@@H]3C1=O (stereo partly specified) | -1.71 |
| CO[C@@H]1COC(=O)[C@H](C)NC(=O)CC=C[C@@H](C)[C@H](OC)COC(=O)[C@H](C)NC(=O)CC=C[C@H]1C | -0.406 |
| CCOC(=O)C[C@H]1[C@H](OC(=O)Cc2ccc3c(c2)OCO3)[C@@H](NC(=O)c2ccc3ccccc3c2)c2cc(OCCCO)ccc2N1C(=O)Cc1ccc(OC)cc1 | 0.897 |
| CCCN1C(=O)[C@@]2(CCS(=O)(=O)c3ccccc3)N=C(c3ccc(OCCCO)cc3)O[C@H]2c2ccccc21 | -0.676 |
| CCCC[C@@H]1C[C@H]1[C@@H](NC(=O)c1cccs1)c1ccc(Cl)cc1 | 0.804 |
| C[C@H]1COC(=O)[C@@H]2CCCN2C(=O)[C@@H](C)COC(=O)[C@@H]2CCCN2C1=O | -0.503 |
| [N-]=[N+]=NCc1ccccc1C[C@@]1(C(=O)O)N=C(c2ccc(OCCCO)cc2)O[C@@H]1c1ccccc1N=[N+]=[N-] | 0.855 |
| O=C1C2C=CC(C(O)C(c3ccccc3)c3ccccc3)N(Nc3ccc([N+](=O)[O-])cc3)C2C(=O)N1c1ccccc1 (stereo unspecified) | 0.751 |
| CO[C@H]1COC(=O)[C@H](CCSC)NC(=O)CC=C[C@@H](C)COC(=O)[C@@H](OCc2ccccc2)C=C[C@@H]1C | -1.35 |
| CCC(=O)[C@]12O[C@@]3([C@@H]4C(=O)OCC[C@@H]41)N(Cc1ccccc1)C(C)=C(C(=O)OC)[C@@H](c1ccccc1)N3C2=O | 0.226 |
| COC(=O)[C@@]1(Cc2ccc(OC)cc2)[C@H]2c3cc(C(=O)N(C)C)n(CCc4ccc(OC)c(Br)c4)c3C[C@H]2CN1C(=O)c1ccccc1 | 1.11 |
| C#CCCCON=C1C[C@@H](O)[C@@H](O)[C@@H]2[C@@H]3C(=O)N(Cc4ccc5c(c4)OCO5)C(=O)[C@@H]3CC[C@H]12 | 0.86 |
| COC(=O)c1c(CC[C@@H](CO)NC(=O)N[C@H](Cn2cc(-c3cncn3C)nn2)C(C)C)oc(C(C)=O)c1C(=O)OC | 0.697 |
| CCOC(=O)C1=CC[C@@H](c2ccc(-c3ccc(OCc4ccccc4)cc3)c(OC)c2)N(S(=O)(=O)c2ccc(C)cc2)[C@H]1c1ccccc1 | 0.713 |
